Holding throughout (settings): treatment time: 24 h
Experiment [1] deals with HepG2-ACTB-RAB5A. The experiment can be described thus: lowest phenotypically active concentration; higher = less potent. The method in brief: (§1)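 The reporter lines, fifteen in total and built by gene editing in A549, HepG2 and WPMY1 cells, used BFP for segmentation alongside GFP and RFP/FusionRed markers. Each was treated at 0.3, 1, 3 or 9 µM for 24 h in four wells and then imaged live, with live-cell features normalised to solvent control wells. Deviation meant ≥3 of 4 wells beyond the 95th percentile of control Euclidean distances; reproducibility meant a median replicate Pearson correlation above the 95th percentile of non-replicates. Only conditions meeting both were scored as phenotypically active.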

In experiment [2] the test system is HepG2-CANX-COX4. The experiment is described as above. The method in brief: as §1
Experiment [3] deals with HepG2-TP53BP1-CLTA. Described as above. The method in brief: as §1
The test system of experiment [4] is HepG2-TUBA1B-RELA. The description is as above. In short, it runs like this:
as §1

For experiment [5], the system named is WPMY1-ACTB-RAB5A. The experiment is described as above. The method in brief: as §1
Experiment [6] relates to WPMY1-CANX-COX4. Described as above. The method in brief:
as §1

Experiment [7] concerns WPMY1-GM130-SQSTM1. The experiment is described as above. In short, it runs like this: as §1
For experiment [8], the system named is WPMY1-TP53BP1-CLTA. Described as above. The method in brief: as §1
Experiment [9] relates to WPMY1-TUBA1B-RELA. The description is as above. In short, it runs like this:
as §1

For experiment [10], the system named is WPMY1-ACTB-RAB5A. The experiment is described as follows: phenotypically active (imaging signature differs from DMSO and reproducible) at any of 0.3-9 uM (binary (1 = active, 0 = inactive)); higher = active. The method in brief: as §1

Counter-ions that a name gives are not always drawn.

`C=CC(=O)Nc1cccc(CN2C(=O)N(c3c(Cl)c(OC)cc(OC)c3Cl)Cc3cnc(NCCCCN(CC)CC)nc32)c1` [FIIN 1 hydrochloride]: the “lowest phenotypically active concentration” value in [1] is ≤ 0.3 µM; in [2], 3 µM; in experiment [3], ≤ 0.3 µM; in experiment [4], ≤ 0.3 µM; in experiment [5], ≤ 0.3 µM; in [6], 1 µM. The “lowest phenotypically active concentration” value in experiment [7] was ≤ 0.3 µM; in experiment [8], ≤ 0.3 µM; in experiment [9], 1 µM. Also, the phenotypically active in [10] was 1 (active).

For the compound `COc1cc(/C=C/C(=O)N2CCC=CC2=O)cc(OC)c1OC` [Piperlongumine], the “lowest phenotypically active concentration” value in experiment [1] was 3 µM; in experiment [2], 3 µM; in experiment [3], 9 µM; in [4], 3 µM; in experiment [5], 9 µM; in experiment [6], 9 µM. For the same compound, the “lowest phenotypically active concentration” value in experiment [7] turned out to be 3 µM; in experiment [8], 9 µM; in experiment [9] it was 9 µM. In addition, the phenotypically active in experiment [10] was 1 (active).

For `COc1cc(C(=O)N2CCC(N3CCN(C)CC3)CC2)ccc1Nc1ncc2c(n1)N(C)c1ccccc1C(=O)N2C`, the “lowest phenotypically active concentration” value worked out at 1 µM in [1]; 1 µM in [2]; 3 µM in [3]; 1 µM in [4]; 3 µM in experiment [5]; 3 µM in experiment [6]. For the same compound, the results for the “lowest phenotypically active concentration” value in [7], in experiment [8] and in [9] were 1 µM, 3 µM and 1 µM, respectively. The phenotypically active in [10] is 1 (active).

Regarding `O=C1c2c(O)ccc(O)c2C(=O)c2c(NCCNCCO)ccc(NCCNCCO)c21` [mitoxantrone], the “lowest phenotypically active concentration” value in experiment [1], in experiment [2], in experiment [3], in experiment [4], in experiment [5] and in experiment [6] was ≤ 0.3 µM each time. In addition, the “lowest phenotypically active concentration” value in experiment [7], in [8] and in [9] was ≤ 0.3 µM in each case. Besides, the phenotypically active in experiment [10] was 1 (active).

In the case of `C=C1CN(Cc2ccc(C(=O)Nc3ccccc3N)cc2)C(=O)c2ccccc21`, the “lowest phenotypically active concentration” value in [1] is ≤ 0.3 µM; in [2], ≤ 0.3 µM; in experiment [3] it was 1 µM; in experiment [4] it was 1 µM; in experiment [5] it was ≤ 0.3 µM; in experiment [6], ≤ 0.3 µM. Besides, the figures for the “lowest phenotypically active concentration” value in experiment [7], in experiment [8] and in [9] were ≤ 0.3 µM, ≤ 0.3 µM and 3 µM, respectively. In [10], the phenotypically active was 1 (active).

For the compound `COc1cc2nc(-c3cc(F)ccc3O)nc(N[C@@H]3CNC[C@H]3C(C)(C)O)c2cc1OC`, the “lowest phenotypically active concentration” value in [1], in experiment [2], in experiment [3], in [4], in [5] and in [6] was 1 µM in each case. Moreover, the “lowest phenotypically active concentration” value in experiment [7], in [8] and in experiment [9] was 1 µM throughout. Besides, the phenotypically active in experiment [10] was 1 (active).

Consider `Cn1cc(-c2[nH]c3cc(NC(=O)[C@H](N)C4CCCCC4)cc4c3c2C=NNC4=O)cn1`, for which the “lowest phenotypically active concentration” value in experiment [1] was 1 µM; in experiment [2], 3 µM; in experiment [3], 3 µM; in experiment [4], 1 µM; in experiment [5] it was ≤ 0.3 µM; in [6], ≤ 0.3 µM. For the same compound, the “lowest phenotypically active concentration” value in [7], in [8] and in experiment [9] was ≤ 0.3 µM in each case. Also, the phenotypically active in experiment [10] is 1 (active).

As for `CC(C)(C)Nc1nc(Nc2ccc(C(N)=O)cc2)cc(N)c1C#N`, the “lowest phenotypically active concentration” value is 3 µM in [1]; 3 µM in [2]; 3 µM in experiment [3]; 3 µM in [4]; 3 µM in experiment [5]; 9 µM in experiment [6]. Besides, the “lowest phenotypically active concentration” value in experiment [7] came out at 3 µM; in [8] it was 3 µM; in [9] it was 9 µM. For the same compound, in [10], the phenotypically active was 1 (active).
